The list is not random: actives were taken first. Their share in the collection is about 27%.
CYP2C19 act = human CYP2C19 activators, primary screen, biochemical, luminescence. recombinant CYP2C19, luciferin-H EGE luminescence; stronger effect = higher value; 0 = fully inhibited enzyme, 1 = untreated enzyme. 96,000 tested, under 10 active. Cytochrome P450 2C19 (Homo sapiens), P33261. AID 1025, 2008. activation factor at 5 µM;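 active means activation factor of at least 2 at 5 µM in the primary screen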;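 further: 0 = wells with 2.5 mM tranylcypromine and 1 = vehicle-only wells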
CYP2C19 inh = blockers of cytochrome P450 2C19 activity – biochemical, luminescence, ADME assay, primary screen | 96,000 tested, 21% active | CYP2C19 Supersomes, luciferin-H EGE luminescence, 30 min | P33261 | inhibition, % at 5 µM | AID 778, 2007;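 active means CYP2C19 inhibition above a set limit at 5 µM in the primary screen, cut at about 50% in these data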;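 further: plate controls were negative control wells for no effect and 2.5 mM tranylcypromine positive control for full effect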
CYP2C9 inhib = blockers of cytochrome P450 2C9 activity – biochemical, luminescence, ADME assay, primary screen. P11712. CYP2C9 Supersomes, luciferin-H conversion. inhibition, % at 5 µM. 96,000 tested, 20% active;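 active means blocking of liver enzyme CYP2C9 beyond about 50% at 5 µM, limit read from the data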
sEH inhibitor = soluble epoxide hydrolase inhibitors, primary screen, biochemical, human sEH. recombinant human sEH enzymatic activity assay. inhibition, % at 2 µM. 91,000 tested, 0.34% active. AID 707, 2007; in the data active means inhibition above about 80%
Target sequence (P34913 whole entry, looked up): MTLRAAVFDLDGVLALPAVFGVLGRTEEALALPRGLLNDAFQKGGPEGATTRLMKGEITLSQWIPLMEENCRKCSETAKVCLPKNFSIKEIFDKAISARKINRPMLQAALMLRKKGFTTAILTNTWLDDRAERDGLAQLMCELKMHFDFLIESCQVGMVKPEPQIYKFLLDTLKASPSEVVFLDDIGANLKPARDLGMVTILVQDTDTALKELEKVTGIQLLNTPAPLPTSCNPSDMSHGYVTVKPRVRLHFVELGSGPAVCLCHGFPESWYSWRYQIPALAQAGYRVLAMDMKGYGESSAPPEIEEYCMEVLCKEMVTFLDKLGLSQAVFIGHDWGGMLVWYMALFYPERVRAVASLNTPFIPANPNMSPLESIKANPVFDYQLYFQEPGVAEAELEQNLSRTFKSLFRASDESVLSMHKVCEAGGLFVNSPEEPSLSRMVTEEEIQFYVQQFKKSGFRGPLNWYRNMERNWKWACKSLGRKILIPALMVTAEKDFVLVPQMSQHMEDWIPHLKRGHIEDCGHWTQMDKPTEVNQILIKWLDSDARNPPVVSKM
sEH activator = soluble epoxide hydrolase activators, primary screen, biochemical, human sEH. 91,000 tested, 0.04% active. activation, % at 2 µM. purified human sEH enzymatic activity, activator screen. Bifunctional epoxide hydrolase 2 (Homo sapiens), P34913. AID 717, 2007; in the data active means activation above about 37%
CYP2C9 activ = human CYP2C9 activators, primary screen, biochemical, luminescence | recombinant CYP2C9, luciferin-H conversion; stronger effect = higher value; factor 1 = untreated enzyme, 0 = blocked | activation factor at 5 µM | 96,000 tested, 1.4% active | AID 1024, 2008;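 active means activation factor of 2 or more for CYP2C9 at a 5 µM dose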;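 further: 0 = sulfaphenazole-blocked wells and 1 = vehicle-only wells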
The depositor's hits bear a star; x = not tested or not shown.

SMILES | CYP2C19 act | CYP2C19 inh | CYP2C9 inhib | sEH inhibitor | sEH activator | CYP2C9 activ
O=S(=O)(c1ccc(S(=O)(=O)N(Cc2ccc(F)cc2)C2CCCC2)cc1)N1CCCC1 | 0.3 | 67.9* | 77.4* | x | x | 0.2
O=C(CNC(=O)Cc1ccccc1)NCC(=O)OCC(=O)c1cccc2ccccc12 | 0.8 | 22.5 | -256.6 | -7.1 | 9.2 | 3.6*
O=C(Cn1c(=O)n(Cc2ccccc2)c(=O)c2ccccc21)NCc1ccco1 | 0.5 | 51.9* | 24.6 | 2.4 | -4.7 | 0.8
COc1ccc(CCN2C(=S)NC3CC2(C)Oc2ccc([N+](=O)[O-])cc23)cc1OC (stereo unspecified) | 1 | 0.1 | 71.8* | -14.0 | 12.5 | 0.3
CCS(=O)(=O)c1ccc(O)c(N2C(=O)C3C4C=CC(C4)C3C2=O)c1 (stereo unspecified) | 1 | -2.7 | -4.3 | 7.2 | -7.0 | 1
COc1cccc(NC(=O)C(OC(=O)/C=C/c2ccc3c(c2)OCO3)c2ccccc2)c1 (stereo unspecified) | 0.7 | 28.7 | 69.1* | -5.1 | 8.0 | 0.3
CCOC(=O)Cc1nnc(NC(=O)CC)s1 | 1 | -3.8 | -5.8 | -2.4 | 1.1 | 1.1
COc1ccc(C(=O)Nc2cccc3c2C(=O)NC3=O)cc1S(=O)(=O)N1CCOCC1 | 0.9 | 10.1 | 8.7 | x | x | 0.9
CCCN(Cc1cc2cccc(C)c2[nH]c1=O)C(=O)c1cccc(OC)c1 | x | x | x | -4.3 | 2.7 | x
COC(=O)[C@H](CCSC)NC(=O)N1CCN(Cc2ccccc2)CC1 | 0.8 | 21.2 | 15.5 | 6.7 | -7.2 | 0.8
CCc1nn2cc(-c3ccccc3)nc2s1 | 0.1 | 88.0* | 58.8* | x | x | 0.4
NCC(O)COCCC12CC3CC(CC(C3)C1)C2 (stereo unspecified) | 0.1 | 87.9* | 25.2 | x | x | 0.7
CCN(CC)Cc1c(O)ccc2c(=O)c(-c3ccc4c(c3)OCCO4)coc12 | 1 | -4.4 | 3.6 | 6.1 | -6.5 | 1
O=S(=O)(NCCSc1ccc(Cl)cc1)c1ccc2c(c1)OCCO2 | 0.1 | 85.7* | 63.2* | 10.9 | -11.4 | 0.4
CCOC(=O)c1c(C)c(C(=O)N2CCc3ccccc3C2)c(C)n1CC | 0.1 | 85.6* | 45.0 | x | x | 0.6
CCCn1c(C)cc(=O)c2cc(NC(=O)c3ccccn3)ccc21 | 1 | -4.6 | -10.3 | 6.9 | -8.3 | 1.1
CCOC(=O)N1CCN(C(=O)CN(c2cc(C(F)(F)F)ccc2Cl)S(C)(=O)=O)CC1 | 0.5 | 54.5* | 39.2 | -14.3 | 14.3 | 0.6
O=C(NCCc1cn2ccccc2n1)c1ccccc1F | 0.8 | 18.5 | 7.9 | 1.5 | -3.4 | 0.9
CCOc1ccc(CCNC(=O)C2CCC(=O)N2CCc2ccccc2)cc1OCC (stereo unspecified) | 1 | 4.3 | 67.8* | 2.8 | -3.3 | 0.3
O=C(N1CCC(O)(c2cccnc2)CC1)C12CC3CC(CC(C3)C1)C2 | 0.8 | 15.4 | -9.7 | 3.5 | -5.0 | 1.1
COc1cccc(/C=N/NC(=O)c2ccc(OCc3cccc(Br)c3)cc2)c1 | 0.5 | 49.9 | 83.8* | 46.2 | -47.6 | 0.2
CCn1cnc2c1c(=O)n(Cc1nnc3n1-c1ccccc1SC3)c(=O)n2Cc1ccccc1 | 0.7 | 28.4 | 24.7 | x | x | 0.8
CN(C)c1ccc(/C=N/Nc2ccc(-n3ccnc3)nn2)cc1 | 0.4 | 62.0* | 69.6* | -11.4 | 9.2 | 0.3
CSc1nc(NC(C)(C)C)nc(Oc2ccc(=O)n(C)n2)n1 | 1 | -4.1 | -8.9 | 7.0 | -7.1 | 1.1
COc1ccccc1-c1nc(-c2ccc(C)nc2OC)no1 | 0.4 | 61.5* | 4.1 | -4.4 | 3.0 | 1
CN1CCC(OC(=O)C23CCC(C)(C(=O)O2)C3(C)C)CC1 (stereo unspecified) | 1.2 | -19.5 | 49.0 | 3.3 | -0.6 | 0.5
c1coc(-c2nc(-c3ccco3)c(-c3ccco3)nc2-c2ccco2)c1 | 1 | 4.0 | 16.9 | x | x | 0.8
Cc1ccc(C2SCC(=O)N2Cc2cn3ccsc3n2)o1 (stereo unspecified) | 0.7 | 26.6 | -12.2 | -3.9 | 7.0 | 1.1
O=[N+]([O-])c1cc(S(=O)(=O)Nc2ccccc2)ccc1-n1nnc2ccccc21 | 0.5 | 50.7* | 72.0* | 1.7 | -1.2 | 0.3

Screening data (PubChem BioAssay)
